# Assay results taken from PubChem BioAssay (Tox21).
# Unmarked numbers belong to inactive results. Inconclusive results are not listed. Where a call stands in place of a potency, no number is given. Activity calls are given as the source filed them. The call rests on the fitted dose curve; in most records, active means well fitted curve in the direction sought with a large enough effect in the repeat runs; inconclusive means weak or mixed curves; inactive means no such curve, though single readings can be large; an effect the other way counts as inactive or inconclusive.
# Tests used:
# [1] = Human pregnane X receptor (PXR) small molecule agonists, qHTS cell viability counter screen (AID 1346977); further: nearly all actives have a fitted effect of over 50% in size; further: potency means the concentration at half of the fitted maximal effect
# In short: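 PXR-Luc HepG2, 2,000 cells/well, 5% charcoal-stripped FBS; 5hr settle; cpd 24hr, 37C/5% CO2; CellTiter-Fluor at 23hr, read 1hr later (fluorescence).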
# [2] = Caspase-3/7 induction in HepG2 cells by small molecules, qHTS assay (AID 1346978); further: nearly all actives have a fitted effect of over 15% in size
# In short: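 Caspase-3/7 induction was measured by Caspase-Glo 3/7 luminescence (30 min, room temperature) after a 17 hr compound exposure of wild-type HepG2 cells seeded at 2,000 per well and pre-incubated 5 hr.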
# [3] = Caspase-3/7 induction in CHO-K1 cells by small molecules, qHTS assay (AID 1346980); further: nearly all actives have a fitted effect of over 15% in size
# In short: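 Luminescent Caspase-Glo 3/7 read (30min, room temperature) quantified apoptosis induction. Cells were wild-type CHO-K1, treated with compound for 17hr at 37 C and 5% CO2.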
# [4] = Caspase-3/7 induction in HepG2 cells by small molecules, qHTS cell viability counter screen (AID 1346981); further: series mostly up to about 92 µM; nearly all actives have a fitted effect of over 30% in size
# In short: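 Wild-type HepG2 cells, 2,000/well, settled 5 hr at 37 C, 5% CO2 before compound addition. Viability read by CellTiter-Fluor fluorescence, reagent added after 16 hr compound exposure, then 1 hr at 37C, in the same wells as the caspase read.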
# [5] = target: Nuclear receptor subfamily 1 group I member 2 (Homo sapiens) (UniProt O75469); experiment: Human pregnane X receptor (PXR) small molecule agonists, qHTS assay (AID 1346982); further: nearly all actives have a fitted effect of over 35% in size; further: potency means the concentration at half of the fitted maximal effect
# Nuclear receptor subfamily 1 group I member 2 (Homo sapiens), sequence (O75469 whole entry, looked up): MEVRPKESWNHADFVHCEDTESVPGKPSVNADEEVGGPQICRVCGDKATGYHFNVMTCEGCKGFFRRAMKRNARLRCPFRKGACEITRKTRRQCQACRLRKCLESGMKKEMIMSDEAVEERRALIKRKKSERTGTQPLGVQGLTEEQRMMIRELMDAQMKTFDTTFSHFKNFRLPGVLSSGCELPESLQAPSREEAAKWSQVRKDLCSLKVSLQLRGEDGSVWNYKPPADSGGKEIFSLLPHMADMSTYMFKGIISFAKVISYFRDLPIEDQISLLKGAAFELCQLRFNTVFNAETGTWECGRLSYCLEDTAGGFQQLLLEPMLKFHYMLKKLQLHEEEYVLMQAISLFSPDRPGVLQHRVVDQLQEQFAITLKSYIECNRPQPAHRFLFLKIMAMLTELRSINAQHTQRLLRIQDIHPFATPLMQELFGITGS
# In short: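 PXR-Luc HepG2 reporter cells (CYP3A4-driven luciferase) in 5% charcoal-stripped FBS medium, plated 5 h before compound addition, then treated 24 h at 37C. Luciferase read by ONE-Glo luminescence after 30 min at room temperature.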
# [6] = target: Cytochrome P450 2D6 (Homo sapiens) (UniProt P10635); experiment: Cytochrome P450 Family 2 Subfamily D Member 6 (CYP2D6) small molecule antagonists: luciferase reporter qHTS assay (AID 1671196); further: nearly all actives have a fitted effect of over 50% in size; further: potency means the concentration at half of the fitted maximal effect; on activity change, negative = inhibition: series mostly up to about 120 µM
# Cytochrome P450 2D6 (Homo sapiens), sequence (P10635 whole entry, looked up): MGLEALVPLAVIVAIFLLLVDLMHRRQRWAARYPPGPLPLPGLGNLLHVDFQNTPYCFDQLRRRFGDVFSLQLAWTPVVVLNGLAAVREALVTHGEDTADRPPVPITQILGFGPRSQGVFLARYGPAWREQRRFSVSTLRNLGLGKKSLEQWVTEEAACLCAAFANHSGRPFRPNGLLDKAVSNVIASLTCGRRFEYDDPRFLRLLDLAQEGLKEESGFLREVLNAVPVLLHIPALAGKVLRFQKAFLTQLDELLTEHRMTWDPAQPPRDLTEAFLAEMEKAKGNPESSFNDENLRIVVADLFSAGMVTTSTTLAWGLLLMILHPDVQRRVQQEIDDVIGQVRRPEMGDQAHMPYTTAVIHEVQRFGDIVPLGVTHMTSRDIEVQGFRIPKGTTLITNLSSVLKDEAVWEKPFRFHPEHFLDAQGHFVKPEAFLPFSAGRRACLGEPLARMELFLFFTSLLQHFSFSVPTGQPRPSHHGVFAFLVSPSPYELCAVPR
# In short: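 Cell-free P450-Glo system: CYP2D6 with proluciferin substrate was pre-incubated with compound for 10 min, then reacted with NADPH regeneration for 1 h at room temperature. Luciferin product was detected after 20 min, and data were reported as relative luminescence units.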
# [7] = target: Nuclear receptor subfamily 1 group I member 2 (Rattus norvegicus) (UniProt Q9R1A7); experiment: Rat pregnane X receptor (rPXR) activation by small molecules, qHTS assay (AID 1346983); conditions: rPXR luciferase reporter cells, One-Glo luminescence, 24 h; max activation: active compounds read high; further: nearly all actives have a fitted effect of over 20% in size
# Nuclear receptor subfamily 1 group I member 2 (Rattus norvegicus), sequence (Q9R1A7 whole entry, looked up): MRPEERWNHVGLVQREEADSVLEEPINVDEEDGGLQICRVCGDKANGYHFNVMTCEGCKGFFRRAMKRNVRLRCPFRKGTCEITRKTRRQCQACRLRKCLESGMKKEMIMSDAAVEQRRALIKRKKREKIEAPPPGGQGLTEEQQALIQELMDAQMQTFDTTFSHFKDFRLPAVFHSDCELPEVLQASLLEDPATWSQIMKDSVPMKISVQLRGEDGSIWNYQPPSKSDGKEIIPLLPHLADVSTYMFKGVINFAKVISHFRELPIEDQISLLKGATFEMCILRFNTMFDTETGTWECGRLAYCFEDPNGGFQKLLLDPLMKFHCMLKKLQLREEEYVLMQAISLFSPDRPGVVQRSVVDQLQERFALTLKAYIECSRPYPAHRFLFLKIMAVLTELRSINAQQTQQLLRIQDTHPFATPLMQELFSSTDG
# In short: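 Luminescent readout (One-Glo luciferase, 30 min room temperature) followed 24 hr compound treatment at 37 C of rPXR cells plated 2,000 per well and preincubated 5hr; qHTS format with compounds delivered in DMSO.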
# [8] = target: Nuclear receptor subfamily 1 group I member 2 (Homo sapiens) (UniProt O75469); experiment: CYP3A4 induction through human pregnane X receptor (PXR) by small molecules, qHTS assay (AID 1346984); further: nearly all actives have a fitted effect of over 40% in size
# In short: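 DPX-2 HepG2 cells carrying a PXR response element and CYP3A4-promoter luciferase construct, treated with compounds 24 hr at 37C. Then P450-Glo CYP3A4 Luciferin-IPA substrate (3uM final) for 3 hr at 37C, One-Glo added, luminescence read.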
# [9] = target: Nuclear receptor subfamily 1 group I member 2 (Homo sapiens) (UniProt O75469); experiment: Human pregnane X receptor (PXR) activation by small molecules, qHTS assay (AID 1346985); further: nearly all actives have a fitted effect of over 40% in size
# In short: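 DPX-2 cells (HepG2 co-transfected with a PXR response element and a CYP3A4-promoter luciferase construct) were seeded at 2,000 per well, rested 5 hr at 37C, then exposed to DMSO-dissolved compounds for 24 hr. Activation was read as luciferase luminescence.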
# [10] = Caspase-3/7 induction in CHO-K1 cells by small molecules, qHTS cell viability counter screen (AID 1346979); further: nearly all actives have a fitted effect of over 35% in size
# In short: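 Cells (CHO-K1, wild type) are plated at 1,500 per well and incubated 5hr. Test compounds in DMSO are then pinned in, followed by 16hr at 37C and 5% CO2. Viability is read by CellTiter-Fluor fluorescence after 1hr.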
structure (smiles),measurement,setting,value
C=C(C)C(=O)OCCOP(=O)(O)O,Potency,[1],inactive
same,Potency,[2],inactive
same,outcome,[3],inactive
same,Potency,[4],inactive
same,Potency,[5],inactive
same,Potency,[6],inactive
CC1(C)C(=O)N(Cl)C(=O)N1Br,Potency,[1],inactive
same,Potency,[2],inactive
same,outcome,[3],inactive
same,Potency,[4],inactive
same,Potency,[5],inactive
same,Potency,[6],inactive
Cc1ccc(C(C)C)cc1O,Potency,[1],inactive
same,Potency,[2],inactive
same,outcome,[3],inactive
same,Potency,[4],inactive
same,Potency,[6],inactive
CCOc1ccc(OCC)c(Cl)c1,Potency,[1],inactive
same,Potency,[2],inactive
same,Potency,[4],inactive
same,Potency,[5],inactive
same,Potency,[6],inactive
CC(C)(C)c1cccc(O)c1,Potency,[1],inactive
same,Potency,[2],inactive
same,outcome,[3],inactive
same,Potency,[6],inactive
CC[C@H]1CC[C@H](NCc2cc3c(cc2OC)[C@H]2C[C@H]2C(=O)N3C)[C@H](c2ccccc2)N1,Potency,[1],30.6 µM (active)
same,Potency,[2],inactive
same,outcome,[3],inactive
same,Potency,[4],inactive
same,Potency,[6],7.1 µM (active)
Nc1ccc2ccccc2c1S(=O)(=O)O,Potency,[1],inactive
same,Potency,[2],inactive
same,outcome,[3],inactive
same,Potency,[5],62.3 µM (active)
same,Potency,[6],32.4 µM (active)
OCCN(CCO)c1ccccc1,Potency,[1],inactive
same,Potency,[2],inactive
same,outcome,[3],inactive
same,Potency,[4],inactive
same,Potency,[5],inactive
same,Potency,[6],inactive
CC1=CC(=O)CC(C)(C)C1=O,Potency,[1],inactive
same,Potency,[2],inactive
same,outcome,[3],inactive
same,Potency,[4],inactive
same,Potency,[5],62.4 µM (active)
same,Potency,[6],inactive
Cc1onc(-c2ccccc2)c1C(=O)Cl,Potency,[1],inactive
same,Potency,[2],inactive
same,outcome,[3],inactive
same,Potency,[4],inactive
same,Potency,[5],inactive
same,Potency,[6],inactive
CC(C)(CO)[C@@H](O)C(=O)NCCC(=O)O,Potency,[1],inactive
same,Potency,[2],inactive
same,Potency,[4],inactive
same,Potency,[5],inactive
same,Potency,[6],inactive
C=CC(C)(O)CC/C=C(\C)CCC=C(C)C (stereo not given),Potency,[1],inactive
same,Potency,[2],inactive
same,outcome,[3],inactive
same,Potency,[5],inactive
same,max activation,[7],3.74%
same,Potency,[8],inactive
same,Potency,[9],inactive
O=C(Cl)c1cccc([N+](=O)[O-])c1,Potency,[1],inactive
same,Potency,[2],inactive
same,Potency,[4],inactive
same,Potency,[5],inactive
same,Potency,[6],inactive
CN1CCC[C@@H]1Cc1c[nH]c2ccc(CCS(=O)(=O)c3ccccc3)cc12,Potency,[1],inactive
same,Potency,[2],inactive
same,outcome,[3],inactive
same,Potency,[4],inactive
same,max activation,[7],0.279%
same,Potency,[6],13.8 µM (active)
Cc1ccsc1C(=CCCN1CCC[C@@H](C(=O)O)C1)c1sccc1C,Potency,[1],inactive
same,Potency,[2],inactive
same,outcome,[3],inactive
same,Potency,[4],inactive
same,max activation,[7],2.87%
same,Potency,[8],inactive
same,Potency,[6],inactive
COc1ccc(Nc2ccc(OC)cc2)cc1,Potency,[1],inactive
same,Potency,[2],inactive
same,outcome,[3],inactive
same,Potency,[4],inactive
same,Potency,[5],24.8 µM (active)
same,Potency,[6],36.2 µM (active)
CCCCOc1cc(C(=O)NCCN(CC)CC)c2ccccc2n1,Potency,[1],21.1 µM (active)
same,Potency,[2],inactive
same,outcome,[3],inactive
same,max activation,[7],-1.11%
same,Potency,[6],13.8 µM (active)
N#CSCC(=O)O,Potency,[1],inactive
same,Potency,[2],inactive
same,outcome,[3],inactive
same,Potency,[4],inactive
same,Potency,[5],inactive
same,Potency,[6],inactive
Nc1cccc(S(=O)(=O)O)c1,Potency,[1],inactive
same,Potency,[2],inactive
same,outcome,[3],inactive
same,Potency,[4],inactive
same,Potency,[5],inactive
same,Potency,[6],71.2 µM (active)
O=c1oc2c(O)c(O)cc3c(=O)oc4c(O)c(O)cc1c4c23,"activity change, negative = cytotoxicity",[1],4.42% [at 19 µM]
same,caspase activation,[2],0.0819% [at 19 µM]
same,caspase-3/7 activation,[3],0.998% [at 19 µM]
same,"activity change, negative = cytotoxicity",[4],1.61% [at 19 µM]
same,"activity change, negative = inhibition",[6],-16.4% [at 23.6 µM]
CCCCCCOc1ccc(N)cc1,Potency,[1],inactive
same,Potency,[2],inactive
same,outcome,[3],inactive
same,Potency,[4],inactive
same,Potency,[6],35.6 µM (active)
CCCCNC(=S)NCCCC,Potency,[2],inactive
same,Potency,[4],inactive
same,Potency,[5],34.4 µM (active)
same,Potency,[6],1.42 µM (active)
COc1cc2c(cc1N)oc1ccccc12,Potency,[2],inactive
same,outcome,[3],inactive
same,Potency,[4],inactive
same,Potency,[5],27.9 µM (active)
same,Potency,[6],7.25 µM (active)
O=C(O)[C@@H]1CSCN1,Potency,[2],inactive
same,Potency,[10],inactive
same,outcome,[3],inactive
same,Potency,[4],inactive
same,Potency,[5],inactive
same,max activation,[7],0.44%
same,Potency,[8],inactive
same,Potency,[9],inactive
CC(C)CC(=O)OCc1ccccc1,Potency,[2],inactive
same,Potency,[10],inactive
same,Potency,[4],inactive
same,Potency,[6],inactive
CN(C)C(=O)NC1(c2ccccc2)CCN(CCC[C@]2(c3ccc(Cl)c(Cl)c3)CCCN(C(=O)c3ccccc3)C2)CC1,caspase activation,[2],1.95% [at 19 µM]
same,Potency,[6],3.79 µM (active)
O=Cc1ccc(O)c(O)c1O,Potency,[2],inactive
same,outcome,[3],inactive
same,Potency,[5],inactive
CCN(CCCc1ccccc1)CCCc1ccccc1,Potency,[2],inactive
same,Potency,[10],inactive
same,outcome,[3],inactive
same,Potency,[4],inactive
same,max activation,[7],-0.276%
same,Potency,[8],inactive
same,Potency,[6],0.871 µM (active)
